{"source": "PubChem BioAssay (NCATS)", "note": "Results filed as inconclusive are left out. Calls of active or inactive are those of the source. The call rests on the fitted dose curve; in most records, active means well fitted curve in the direction sought with a large enough effect in the signal ratio; inconclusive means small, poorly fitted or top-dose-only effect, or effect the other way, or a change in a side signal; inactive means no such curve, though single readings can be large or run the other way; the % refers to the signal ratio."}
{"assay": "Validation of Assay for Modulators of Lamin A Splicing (AID 1459);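 further: cells exposed to compound for two days before reading; 0% is about no effect; ratio rise marks activators and ratio drop marks inhibitors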", "details": "Lamin A splicing dual RFP/GFP fluorescence reporter; series mostly up to 9.22 µM; ratio change, both ways: at the top concentration", "in_short": "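Splicing correction is reported by an EGFP-containing lamin A minigene in stably transfected S3 HeLa cells, while DsRed2 controls for viability and nonspecific signal. Cells are exposed to compounds for 48 hrs before the GFP over RFP ratio is taken.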"}
{"compound": "CC(Cc1ccc(OCC(=O)O)cc1)NCC(O)c1cccc(Cl)c1", "note": "(stereo not drawn)", "ratio change, both ways": "-0.847% (inactive)"}
{"compound": "NCCc1c[nH]c2ccc(C(N)=O)cc12", "ratio change, both ways": "14.6% (inactive)"}
{"compound": "O=P(O)(O)C(Cl)(Cl)P(=O)(O)O", "ratio change, both ways": "-12% (inactive)"}
{"compound": "C[N+]1(C)CCN(c2ccccc2)CC1", "ratio change, both ways": "-24.5% (inactive)"}
{"compound": "CCCN(CCC)CCc1c[nH]c2ccc(C(N)=O)cc12", "ratio change, both ways": "-5.9% (inactive)"}
{"compound": "COc1ccc2c(c1OC)C(=O)OC2C1c2cc3c(cc2CCN1C)OCO3", "note": "(stereo not drawn)", "ratio change, both ways": "-4.76% (inactive)"}
{"compound": "C[N+](C)(C)CC#CCOC(=O)Nc1cccc(Cl)c1", "ratio change, both ways": "-11.6% (inactive)"}
{"compound": "CCCn1c(=O)c2[nH]c(C3CCCC3)nc2n(CCCOC(=O)c2ccc(S(=O)(=O)F)cc2)c1=O", "ratio change, both ways": "-2.16% (inactive)"}
{"compound": "N#CC(C#N)=Cc1cc(O)c(O)c(O)c1", "ratio change, both ways": "6.81% (inactive)"}
{"compound": "Nc1ccc(CCN2CCN(c3cccc(C(F)(F)F)c3)CC2)cc1", "ratio change, both ways": "5.73% (inactive)"}
{"compound": "O=c1c2ccccc2[se]n1-c1ccccc1", "ratio change, both ways": "13.9% (inactive)"}
{"compound": "O=C(O)c1cc[c]([Hg][Cl])cc1", "ratio change, both ways": "6.08% (inactive)"}
{"compound": "CNC(=O)OCC[N+](C)(C)C", "ratio change, both ways": "7.98% (inactive)"}
{"compound": "N[C@@]1(C(=O)O)CC[C@@H](C(=O)O)C1", "ratio change, both ways": "-5.65% (inactive)"}
{"compound": "NCCc1ccc(S(=O)(=O)F)cc1", "ratio change, both ways": "16.2% (inactive)"}
{"compound": "Cc1[nH]c2ccc(O)cc2c1CCN", "ratio change, both ways": "-5.79% (inactive)"}
{"compound": "CN(N=O)c1cc(O)ccc1O", "ratio change, both ways": "-4.93% (inactive)"}
{"compound": "CCOC(=O)c1ncn2c1[C@@H]1CCCN1C(=O)c1cc(OC)ccc1-2", "ratio change, both ways": "4.27% (inactive)"}
{"compound": "O=S1(=O)N(CCN2CC=C(c3c[nH]c4cc(F)ccc34)CC2)c2cccc3c2N1CCC3", "ratio change, both ways": "-14.6% (inactive)"}
{"compound": "CC(C)CC(NP(=O)(O)O[C@@H]1O[C@@H](C)[C@H](O)[C@@H](O)[C@H]1O)C(=O)NC(Cc1c[nH]c2ccccc12)C(=O)O", "note": "(stereo partly drawn)", "ratio change, both ways": "10.6% (inactive)"}
{"compound": "CCCn1c(C)c(C(=O)c2ccc3ccccc3c2)c2ccccc21", "ratio change, both ways": "-11.8% (inactive)"}
{"compound": "N[C@@H](Cn1oc(=O)[nH]c1=O)C(=O)O", "ratio change, both ways": "7.1% (inactive)"}
{"compound": "CN1CCC(c2c[nH]c3ccc(O)cc23)CC1", "ratio change, both ways": "-10.8% (inactive)"}
{"compound": "NC(=O)COc1c(F)cc(SCCNS(=O)(=O)c2ccccc2)cc1F", "ratio change, both ways": "6.02% (inactive)"}
{"compound": "NNC(N)=O", "ratio change, both ways": "5.64% (inactive)"}
{"compound": "O=C1C=CC(=O)C=C1", "ratio change, both ways": "-7.28% (inactive)"}
{"compound": "CCCN1CCCC2Cc3[nH]ncc3CC21", "note": "(stereo not drawn)", "ratio change, both ways": "-8.51% (inactive)"}
{"compound": "CCCN1CC[C@@H]2c3cc(O)ccc3CC[C@@H]21", "ratio change, both ways": "-9.5% (inactive)"}
{"compound": "CCCN(CCC)[C@@H]1CCc2cccc(O)c2C1", "ratio change, both ways": "-6.18% (inactive)"}
{"compound": "CCCN(CCC)[C@H]1CCc2c(F)ccc(O)c2C1", "ratio change, both ways": "5.46% (inactive)"}
{"compound": "Clc1ccc(N2CC3CCC(C2)N3)nn1", "ratio change, both ways": "-4.61% (inactive)"}
{"compound": "CCCN(CCC)CCc1ccc(O)c(O)c1", "ratio change, both ways": "-7.95% (inactive)"}
{"compound": "C=CCN1CC[C@]23c4c5ccc(O)c4O[C@H]2/C(=N/NC(=O)c2ccccc2)CC[C@@]3(O)[C@H]1C5", "ratio change, both ways": "-7.48% (inactive)"}
